Results from PubChem BioAssay (NCI).
Compounds without any hit were thinned out: in the full panel of roughly 83,000, 20% have a hit.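 Single-dose data. Exposure time 48 hours. Values below 10 considered active.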 Active and inactive are the calls of the source.

Columns and labels:
Assay in all cases: NCI-60 one-dose screen, 48 h (100 = growth as untreated, 0 = no growth, -100 = all killed)
HT29 colon = details: 10 µM unless noted
SNB-75 CNS = details: 10 µM unless noted
SNB-19 CNS = details: 10 µM unless noted
U251 CNS = details: 10 µM unless noted
PC-3 prostate = details: 10 µM unless noted
SK-MEL-5 melanoma = details: 10 µM unless noted
UACC-62 melanoma = details: 10 µM unless noted
LOX IMVI melanoma = details: 10 µM unless noted
SK-MEL-28 melanoma = details: 10 µM
SK-MEL-2 melanoma = details: 10 µM unless noted

Measured: growth

O=C1/C=C/[C@@H](O)[C@@H]2C[C@@H](O)C[C@H]2/C=C/CCCCO1
active: HT29 colon 2.63% | PC-3 prostate -17.5% | SK-MEL-5 melanoma -93.1% | LOX IMVI melanoma 1.64% | SK-MEL-28 melanoma -8.98% | SK-MEL-2 melanoma 8.85%
inactive: SNB-75 CNS 29.7% | SNB-19 CNS 28.7% | U251 CNS 39.7% | UACC-62 melanoma 64.1%

CC(=O)c1ccc(Nc2nc(NCCO)nc(Nc3ccc(Cl)cc3)n2)cc1
inactive: HT29 colon 96.8% | SNB-75 CNS 77.5% | SNB-19 CNS 92.4% | U251 CNS 99.7% | PC-3 prostate 90.5% | SK-MEL-5 melanoma 74.9% | UACC-62 melanoma 78% | LOX IMVI melanoma 87.9% | SK-MEL-28 melanoma 95.2% | SK-MEL-2 melanoma 95.2%

CC1=C(C(=O)OCC2CCN(C(=O)OC(C)(C)C)CC2)[C@H](c2cccc(C#N)c2)C2=C(CC(C)(C)CC2=O)N1
inactive: HT29 colon 30.9% | SNB-75 CNS 62.5% | SNB-19 CNS 51.7% | U251 CNS 47.6% | PC-3 prostate 59.4% | SK-MEL-5 melanoma 20.5% | UACC-62 melanoma 43.5% | LOX IMVI melanoma 15.2% | SK-MEL-28 melanoma 68.4% | SK-MEL-2 melanoma 75.3%

CCCCCCCCCCCCCCn1cc(C2=C(c3coc4ccc(OC)cc34)C(=O)NC2=O)c2ccccc21
inactive: HT29 colon 77.1% | SNB-75 CNS 80.6% | SNB-19 CNS 101% | U251 CNS 97.9% | PC-3 prostate 109% | SK-MEL-5 melanoma 107% | UACC-62 melanoma 95.9% | LOX IMVI melanoma 101% | SK-MEL-28 melanoma 101% | SK-MEL-2 melanoma 104%

O=C(CCN1C(=O)c2ccccc2C1=O)Nc1ccc(Cl)cc1
inactive: HT29 colon 44.4% | SNB-75 CNS 94.5% | SNB-19 CNS 90.3% | U251 CNS 62.2% | PC-3 prostate 71.7% | SK-MEL-5 melanoma 81% | UACC-62 melanoma 87.4% | LOX IMVI melanoma 60.2% | SK-MEL-28 melanoma 117% | SK-MEL-2 melanoma 98.7%

CCCCN1CCN(c2ccc3nc(-c4ccc5nc(-c6ccc(C(F)(F)F)cc6)[nH]c5c4)[nH]c3c2)CC1
inactive: SK-MEL-5 melanoma 10.8%
active: HT29 colon -49.5% | SNB-75 CNS -93.6% | SNB-19 CNS -91.4% | U251 CNS -86.6% | PC-3 prostate -77% | UACC-62 melanoma -31.6% | LOX IMVI melanoma -89.5% | SK-MEL-28 melanoma -88.3% | SK-MEL-2 melanoma -47.5%

CCOC(=O)C1=C(C)N=c2s/c(=C\c3cc(Cl)ccc3O)c(=O)n2C1c1ccc(OC)cc1 (stereo not given)
inactive: HT29 colon 72.9% | SNB-75 CNS 89% | SNB-19 CNS 99% | U251 CNS 85.4% | PC-3 prostate 85.2% | SK-MEL-5 melanoma 88.5% | UACC-62 melanoma 94% | LOX IMVI melanoma 95.2% | SK-MEL-28 melanoma 106% | SK-MEL-2 melanoma 94.6%

CCOC(=O)c1sc(-c2ccc(OS(=O)(=O)C[C@]34CCC(CC3=O)C4(C)C)c(C=O)c2)nc1C
active: HT29 colon 6.26% | SNB-75 CNS -2.85% | U251 CNS -9.73% | LOX IMVI melanoma -32.1%
inactive: SNB-19 CNS 18% | PC-3 prostate 25.8% | SK-MEL-5 melanoma 16.8% | UACC-62 melanoma 25% | SK-MEL-28 melanoma 52.6% | SK-MEL-2 melanoma 12.8%

CCOc1ccc2c(c1)CN(Cc1ccc(Cl)cc1)CO2
inactive: HT29 colon 57.3% | SNB-19 CNS 18.1% | U251 CNS 25.4% | PC-3 prostate 49.1% | SK-MEL-5 melanoma 74.1% | UACC-62 melanoma 62.4% | LOX IMVI melanoma 35.2% | SK-MEL-28 melanoma 41.9% | SK-MEL-2 melanoma 50.4%
active: SNB-75 CNS -39.4%

O=C(/C=C/c1ccccc1)c1ccc(Nc2nc(NCCO)nc(Nc3ccc(Cl)cc3)n2)cc1
inactive: HT29 colon 30.2% | SNB-75 CNS 69.2% | SNB-19 CNS 79.6% | U251 CNS 23% | PC-3 prostate 77.8% | SK-MEL-5 melanoma 80.2% | UACC-62 melanoma 78.7% | LOX IMVI melanoma 30.6% | SK-MEL-28 melanoma 88.2% | SK-MEL-2 melanoma 95.4%

O=C(/C=C/c1ccc(F)cc1)c1ccc(Nc2nc(NCCO)nc(Nc3ccc(Cl)cc3)n2)cc1
inactive: HT29 colon 22.4% | SNB-75 CNS 81.4% | SNB-19 CNS 93.4% | U251 CNS 27% | PC-3 prostate 68% | SK-MEL-5 melanoma 75.4% | UACC-62 melanoma 74.5% | LOX IMVI melanoma 37.3% | SK-MEL-28 melanoma 86.9% | SK-MEL-2 melanoma 103%

S=C1CCCC(=S)N1
inactive: HT29 colon 103% | SNB-75 CNS 99% | SNB-19 CNS 103% | U251 CNS 101% | PC-3 prostate 103% | SK-MEL-5 melanoma 107% | UACC-62 melanoma 96% | LOX IMVI melanoma 96.8% | SK-MEL-28 melanoma 106% | SK-MEL-2 melanoma 102%

CCOC(=O)c1c(C=O)nc2ccccc2c1/C=C/c1ccc(Cl)cc1
inactive: HT29 colon 112% | SNB-75 CNS 79.7% | SNB-19 CNS 92.8% | U251 CNS 92.6% | PC-3 prostate 91.4% | SK-MEL-5 melanoma 83.1% | UACC-62 melanoma 102% | LOX IMVI melanoma 96.9% | SK-MEL-28 melanoma 103% | SK-MEL-2 melanoma 105%

CC(=Nc1ccccc1)C1=C(O)C(Cc2ccc(F)cc2)NC1=O (stereo not given)
inactive: SNB-75 CNS 17.9% | SNB-19 CNS 42.4% | U251 CNS 28.2% | PC-3 prostate 18.3% | SK-MEL-5 melanoma 25.1% | UACC-62 melanoma 23.5% | LOX IMVI melanoma 36.2% | SK-MEL-28 melanoma 45.3% | SK-MEL-2 melanoma 17.6%
active: HT29 colon 2.78%

Cc1ccc(N=NC2C(=O)N(c3ccc(Cl)cc3)N(c3ccc(Cl)cc3)C2=O)cc1
inactive: HT29 colon 104% | SNB-75 CNS 84.1% | SNB-19 CNS 91.1% | U251 CNS 99% | PC-3 prostate 93.4% | SK-MEL-5 melanoma 91.6% | UACC-62 melanoma 92.4% | LOX IMVI melanoma 96.6% | SK-MEL-28 melanoma 99.1% | SK-MEL-2 melanoma 105%

CCCCCCC(O)(c1ccc(F)cc1)C(CN1CCOCC1)c1ccccc1 (stereo not given)
inactive: HT29 colon 33.1% | SNB-75 CNS 32.8% | SNB-19 CNS 42% | U251 CNS 28% | PC-3 prostate 15.4% | SK-MEL-5 melanoma 52.8% | UACC-62 melanoma 22.6% | LOX IMVI melanoma 29.5% | SK-MEL-28 melanoma 68.1% | SK-MEL-2 melanoma 36.4%

Fc1ccc(Oc2ccc(Nc3ncnc4onc(-c5ccccc5)c34)cc2)cc1
inactive: HT29 colon 109% | SNB-75 CNS 86.4% | SNB-19 CNS 94% | U251 CNS 91.4% | PC-3 prostate 101% | SK-MEL-5 melanoma 100% | UACC-62 melanoma 92.1% | LOX IMVI melanoma 95.8% | SK-MEL-28 melanoma 110% | SK-MEL-2 melanoma 112%

O=C1Nc2ccccc2/C1=C/c1ccc[nH]1
inactive: HT29 colon 110% | SNB-75 CNS 105% | SNB-19 CNS 90.3% | U251 CNS 83% | PC-3 prostate 106% | SK-MEL-5 melanoma 58.7% | UACC-62 melanoma 97.7% | LOX IMVI melanoma 98.8% | SK-MEL-28 melanoma 114% | SK-MEL-2 melanoma 103%

CCCCCCc1cc2cc(-c3nc4ccccc4[nH]3)c(=Nc3ccccc3C)oc2cc1O
active: HT29 colon 2.75% | SK-MEL-28 melanoma -10.3%
inactive: SNB-75 CNS 47.8% | SNB-19 CNS 71.7% | U251 CNS 34% | PC-3 prostate 37.6% | SK-MEL-5 melanoma 41.7% | UACC-62 melanoma 54.5% | LOX IMVI melanoma 25.5% | SK-MEL-2 melanoma 47.2%

Cc1ccc2cc3c(N)c4c(C)ccc(C)c4nc3nc2c1
inactive: SNB-75 CNS 41.2% | SNB-19 CNS 80.2% | PC-3 prostate 63.9% | SK-MEL-5 melanoma 11.8%
active: HT29 colon 4.73% | U251 CNS -5.79% | UACC-62 melanoma -73% | LOX IMVI melanoma -53.8% | SK-MEL-28 melanoma -80.6% | SK-MEL-2 melanoma -33.2%

CC(C)CCNCC(O)Cn1c2ccccc2c2ccccc21 (stereo not given)
inactive: SNB-19 CNS 24.4% | U251 CNS 14.4% | PC-3 prostate 20.2% | UACC-62 melanoma 14.1% | SK-MEL-28 melanoma 14.9% | SK-MEL-2 melanoma 13.7%
active: HT29 colon -12.7% | SNB-75 CNS -3.3% | SK-MEL-5 melanoma -20.6% | LOX IMVI melanoma 1.91%

O=c1c(-c2nc3ccccc3[nH]2)cc2ccccc2n1Cc1cn(Cc2ccccc2Cl)nn1
active: HT29 colon 0.454% | SNB-75 CNS -41.2% | SK-MEL-5 melanoma 0.0348% | SK-MEL-28 melanoma 1.94%
inactive: SNB-19 CNS 54.8% | U251 CNS 37.9% | PC-3 prostate 36.6% | UACC-62 melanoma 22.1% | LOX IMVI melanoma 12.8% | SK-MEL-2 melanoma 94.1%

Cc1ccc(S(=O)c2ccc([N+](=O)[O-])c3nonc23)cc1 (stereo not given)
inactive: HT29 colon 93.8% | SNB-75 CNS 112% | SNB-19 CNS 117% | U251 CNS 96.4% | PC-3 prostate 92.6% | SK-MEL-5 melanoma 100% | UACC-62 melanoma 108% | LOX IMVI melanoma 73.6% | SK-MEL-28 melanoma 105% | SK-MEL-2 melanoma 112%

O=Cc1cc2ccccc2nc1Nc1nccs1
inactive: HT29 colon 33.9% | SNB-75 CNS 79.4% | SNB-19 CNS 71.6% | U251 CNS 70.4% | PC-3 prostate 49.5% | SK-MEL-5 melanoma 82.2% | UACC-62 melanoma 84.5% | LOX IMVI melanoma 31.7% | SK-MEL-28 melanoma 104% | SK-MEL-2 melanoma 105%

CCCCC(O)(c1ccc(Cl)cc1)C(CN1CCOCC1)c1ccc(Cl)cc1 (stereo not given)
inactive: HT29 colon 53.7% | SNB-75 CNS 39.6% | SNB-19 CNS 60.1% | U251 CNS 23.1% | PC-3 prostate 17.6% | SK-MEL-5 melanoma 13.3% | UACC-62 melanoma 31.1% | LOX IMVI melanoma 33.9% | SK-MEL-28 melanoma 54.1% | SK-MEL-2 melanoma 50.1%

CN1CCN(c2nc(Nc3ccc(O)cc3)nc3ccccc23)CC1
inactive: HT29 colon 43.4% | SNB-75 CNS 75.2% | SNB-19 CNS 55.9% | U251 CNS 33.9% | PC-3 prostate 60% | SK-MEL-5 melanoma 46.1% | UACC-62 melanoma 49.2% | LOX IMVI melanoma 20.1% | SK-MEL-28 melanoma 66.2% | SK-MEL-2 melanoma 76.8%

COc1ccc(-n2c(C(O)c3ccccc3)nn(CN3CCOCC3)c2=S)cc1 (stereo not given)
inactive: HT29 colon 109% | SNB-75 CNS 87.4% | SNB-19 CNS 92.7% | U251 CNS 95.2% | PC-3 prostate 101% | SK-MEL-5 melanoma 112% | UACC-62 melanoma 95.8% | LOX IMVI melanoma 95.4% | SK-MEL-28 melanoma 89.2% | SK-MEL-2 melanoma 95.2%

COc1ccc(/C=C/C(=O)c2ccc(Nc3nc(NCCO)nc(Nc4ccc(Cl)cc4)n3)cc2)cc1
inactive: HT29 colon 40% | SNB-75 CNS 61.2% | SNB-19 CNS 85% | U251 CNS 53.4% | PC-3 prostate 50.6% | SK-MEL-5 melanoma 66.9% | UACC-62 melanoma 69.7% | LOX IMVI melanoma 61.6% | SK-MEL-28 melanoma 79.2% | SK-MEL-2 melanoma 98.1%
